We go through 40 molecules from PubChem BioAssay.

Some of the results follow. Unmarked numbers belong to inactive results. Calls of active or inactive are those of the source.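 How the source made its calls, unless noted: active means average inhibition above a cutoff equal to the mean inhibition of all tested compounds plus one SD (cut at about 70% in these data); inactive means the rest.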

The target in one experiment is Receptor-interacting serine/threonine-protein kinase 2 (Homo sapiens) (UniProt O43353). The experiment is described as follows: inhibitors of RIPK2 association with NOD2 – fluorescence, CHO cells, BLA complementation, triplicate, confirmation (AID 624370;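 active means mean inhibition across replicates above a set limit taken from the earlier primary screen, cut at about 21% in these data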;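 further: 0% = DMSO-only wells and the high end = clavulanate BLA-blocked wells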). The following applies: CCF4 FRET, at 4.98 µM, hits give high values.
Receptor-interacting serine/threonine-protein kinase 2 (Homo sapiens), sequence (O43353 whole entry, looked up): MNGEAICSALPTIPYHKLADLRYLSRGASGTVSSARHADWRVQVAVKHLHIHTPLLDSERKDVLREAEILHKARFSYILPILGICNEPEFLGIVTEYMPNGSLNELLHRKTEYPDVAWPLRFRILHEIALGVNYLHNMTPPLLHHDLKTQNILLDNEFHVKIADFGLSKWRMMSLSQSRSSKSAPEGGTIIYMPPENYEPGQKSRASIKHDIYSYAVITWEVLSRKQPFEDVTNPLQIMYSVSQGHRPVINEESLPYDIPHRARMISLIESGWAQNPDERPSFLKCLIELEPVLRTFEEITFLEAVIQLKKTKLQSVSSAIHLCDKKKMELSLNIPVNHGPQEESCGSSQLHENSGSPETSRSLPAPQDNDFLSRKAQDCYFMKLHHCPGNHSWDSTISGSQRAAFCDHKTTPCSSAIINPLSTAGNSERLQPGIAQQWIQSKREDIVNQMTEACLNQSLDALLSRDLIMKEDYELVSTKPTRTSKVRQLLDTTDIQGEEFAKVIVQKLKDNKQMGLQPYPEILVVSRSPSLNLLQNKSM
A word on the inhibition: it is the relative decrease from the control value, in per cent. For the molecule `O=[N+]([O-])/C=C/c1ccc2c(ccn2Cc2ccccc2)c1`, the inhibition was 83.3% (active).
`O=C(NC1=CC(=O)c2ccccc2C1=O)c1ccccc1`: the inhibition is 89% (active).
Turning to `Cc1ccc(NC(=O)Cn2sc3ccccc3c2=O)cc1`, the inhibition was 33.2% (active).
Regarding `O=C1/C(=C\c2ccc([N+](=O)[O-])cc2)CS(=O)(=O)C/C1=C/c1ccc([N+](=O)[O-])cc1`, the inhibition is 91.8% (active).
On the same count and under the same terms, then `N#Cc1cccc(NC(=O)COC(=O)c2ccccc2C(=O)c2ccc(Cl)c([N+](=O)[O-])c2)c1`, with 56.2% (active); and `Cc1cccc2sc(N(CCCN(C)C)C(=O)CCS(=O)(=O)c3ccccc3)nc12`, with 25.4% (active).
For `COc1cc(NS(=O)(=O)c2ccc3ccccc3c2)c2ncccc2c1`, the inhibition is 35.7% (active).
Consider `O=C(O)c1ccc2c(c1)C(=O)N(c1ccc(/C=C/C(=O)c3ccccc3)cc1)C2=O`, for which the inhibition is 5.5%.

Test system in the next experiment: not listed separately
Kind of experiment: BLA reporter readout interference – cell-based, CHO-K1 CMV-bla, CCF4 FRET, fluorescence, artefact control for NOD2-RIPK2 interaction inhibitor project, confirmation (AID 624371;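 active means mean inhibition above the low-control mean inhibition plus three low-control SD, cut at about 11% in these data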;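 further: 0% = DMSO only wells and 100% = clavulanate high control wells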). The following applies: CCF4 FRET ratio, counterscreen, at 4.98 µM, hits give high values. Background: The purpose of a counterscreen is to sort out artefacts and off-target activity.
As for `O=[N+]([O-])/C=C/c1ccc2c(ccn2Cc2ccccc2)c1`, the inhibition is 7.27%.
For `O=C(NC1=CC(=O)c2ccccc2C1=O)c1ccccc1`, the inhibition is -4.54%.
As for `Cc1ccc(NC(=O)Cn2sc3ccccc3c2=O)cc1`, the inhibition was 3.75%.
Consider `O=C1/C(=C\c2ccc([N+](=O)[O-])cc2)CS(=O)(=O)C/C1=C/c1ccc([N+](=O)[O-])cc1`, for which the inhibition is 4.33%.
With `N#Cc1cccc(NC(=O)COC(=O)c2ccccc2C(=O)c2ccc(Cl)c([N+](=O)[O-])c2)c1`, the inhibition is 11.9% (active).
In the case of `Cc1cccc2sc(N(CCCN(C)C)C(=O)CCS(=O)(=O)c3ccccc3)nc12`, the inhibition is 7%.
Take `COc1cc(NS(=O)(=O)c2ccc3ccccc3c2)c2ncccc2c1`: the inhibition was 18.9% (active).
Consider `O=C(O)c1ccc2c(c1)C(=O)N(c1ccc(/C=C/C(=O)c3ccccc3)cc1)C2=O`, for which the inhibition was 0.39%.

The target of a further experiment is Photoreceptor-specific nuclear receptor (Homo sapiens) (UniProt Q9Y5X4). Kind of experiment: retest of NR2E3-NCOR disrupting agonists – cell-based, luminescence, CHO-S two-hybrid, confirmation (AID 624378).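 Further: 0% = DMSO in NR2E3 cells and 100% = DMSO in cells lacking NR2E3.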 Particulars: CHO-S mammalian two-hybrid NR2E3-NCOR, luciferase luminescence; at 3.98 µM; hits give high values.
Photoreceptor-specific nuclear receptor (Homo sapiens), sequence (Q9Y5X4 whole entry, looked up): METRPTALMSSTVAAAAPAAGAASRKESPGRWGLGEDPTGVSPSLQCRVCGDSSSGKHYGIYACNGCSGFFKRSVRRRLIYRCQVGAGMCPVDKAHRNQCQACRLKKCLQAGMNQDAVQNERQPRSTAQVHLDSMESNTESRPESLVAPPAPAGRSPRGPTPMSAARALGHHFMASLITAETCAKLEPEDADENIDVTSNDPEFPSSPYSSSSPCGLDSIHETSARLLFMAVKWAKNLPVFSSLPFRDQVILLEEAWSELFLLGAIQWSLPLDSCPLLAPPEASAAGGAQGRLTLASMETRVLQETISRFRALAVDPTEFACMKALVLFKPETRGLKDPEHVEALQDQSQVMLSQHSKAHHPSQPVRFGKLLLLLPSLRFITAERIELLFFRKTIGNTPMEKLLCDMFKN
On to `COc1ccc(CNS(=O)(=O)c2ccc(-c3cnc(C4CC4)o3)cc2)cc1`, for which the inhibition is 48.2%.
For `CCOc1ccc(S(=O)(=O)N2CCCCCC2)c2ccccc12`, the inhibition is 50.4%.
For `COc1ccc(S(=O)(=O)N2CCN(C(C)C(=O)Nc3ccc(C(C)C)cc3)CC2)cc1` (stereo unspecified), the inhibition was -2.85%.
Same read-out and setting: in the case of `CN(C)C(=S)N=c1ssc(=S)n1Cc1ccco1` it was -16.6%.
With `c1ccc(C2c3[nH]c4ccccc4c3CCN2Cc2cccn2-c2cccnc2)nc1` (stereo unspecified), the inhibition is -1.67%.
With `N#Cc1c(-c2ccccc2)nc(SCc2cccc(C(F)(F)F)c2)[nH]c1=O`, the inhibition was 43.6%.
Regarding `COc1cccc(CNS(=O)(=O)c2ccc3c(c2)CC(C)N3C(=O)C2CCC2)c1` (stereo unspecified), the inhibition is 73.3% (active).
`O=C(NC1=CC(=O)c2ccccc2C1=O)c1ccccc1`: the inhibition is 6.41%.
Consider `C/C(=N\NC(=S)NCc1ccccc1)c1ccc(Cl)cc1`, for which the inhibition is -1.78%.
Still for that read-out and setting: then `CCCOc1ccccc1C1CC(=O)Nc2cc3c(cc21)OCO3` (stereo unspecified), with 28.9%.
Consider `O=S(=O)(c1cccc(Cn2nnc(-c3ccc(F)cc3)n2)c1)N1CCOCC1`, for which the inhibition was 34.9%.
On the same count and under the same terms, in the case of `Cc1ccc(S(=O)(=O)N2CCN(c3ncnc4ccccc34)CC2)cc1` it was 94.1% (active).
On the same count and under the same terms, in the case of `CCC(C)N1C(=O)S/C(=C/c2ccc(Sc3nc4ccccc4[nH]3)o2)C1=O` (stereo unspecified) it was 85.7% (active).
As to `COc1cccc(NS(=O)(=O)c2ccc(-c3coc(C)n3)cc2)c1`, the inhibition is 10.9%.
Turning to `Clc1ccc(-n2nnnc2-c2cnc(-c3ccccn3)nc2-c2cccs2)cc1`, the inhibition is 24.1%.
Still for that read-out and setting: in the case of `COc1ccc(C(=O)NNC(=S)NC(=O)c2ccccc2[N+](=O)[O-])cc1` it was 3.63%; in that of `CCCc1cc(=O)[nH]c(SCC(=O)Nc2sc3c(c2C#N)CCCC3)n1`, 15.4%; in that of `O=C1/C(=C\c2ccc([N+](=O)[O-])cc2)CS(=O)(=O)C/C1=C/c1ccc([N+](=O)[O-])cc1`, 96% (active).
On the same count and under the same terms, then `COc1ccc(S(=O)(=O)NCCCCOc2ccc(Cl)cc2)cc1`, with 97.5% (active); and `COC(=O)c1ccc(NC(=O)c2ccccc2NS(=O)(=O)c2ccccc2)cc1`, with 77.4% (active); and `CNC(=O)c1sc(Nc2ccc(OCc3ccccc3)cc2)nc1C`, with 37.7%.
Still for that read-out and setting: in the case of `COC(=O)c1sccc1NC(=O)CSc1ccccc1NS(=O)(=O)c1cc(Cl)ccc1Cl` it was 84% (active).
As for `Cc1cccc(NS(=O)(=O)c2ccc(-c3cnc(C4CC4)o3)cc2)c1`, the inhibition was 53.5%.
On the same count and under the same terms, then `Cc1ccc(S(=O)(=O)N2[C@@H](c3ccc(Br)cc3)C(C(=O)O)=C[C@H]2CC2CCCC2)cc1`, with 26.2%.
On the same count and under the same terms, in the case of `Cc1nc2c(OCc3cccc(Cl)c3)cccn2c1N(C)CC1CC1` it was 1.83%; in that of `COc1cc(NS(=O)(=O)c2ccc3ccccc3c2)c2ncccc2c1`, -24.6%; in that of `Cc1cc2nc(-c3ccc(Cl)cc3)c(Cc3cccc(F)c3)n2c(C)c1Br`, 36.1%.
The same measure, in the same setting: then `CCOC(=O)CC1(NC(=O)c2cc(COc3cncc(Cl)c3)on2)CCCCC1`, with 20.2%; and `OC(c1ccc(Cl)cc1)c1ncc(-c2ccc(Cl)cc2)[nH]1` (stereo unspecified), with 79.4% (active).
Consider `Cc1ccc(NS(=O)(=O)c2ccc(-c3coc(C)n3)cc2)c(C)c1`, for which the inhibition was 57.5%.
On to `CC1CCCCN1S(=O)(=O)c1ccc(C(=O)Nc2nnc(-c3cccs3)o2)cc1` (stereo unspecified), for which the inhibition was 49.5%.
Consider `CCCC1CCC(=NNC(=S)NCCc2ccccc2)CC1` (stereo unspecified), for which the inhibition was 3.69%.
Turning to `Cc1[nH]n(-c2cccc(Cl)c2)c(=O)c1-c1ccc(Cl)cc1`, the inhibition was 97.8% (active).
Turning to `Cc1csc(NC(=S)Nc2cccc(Cl)c2)n1`, the inhibition was -131%.
In the case of `CCC1(C)Cc2c(sc3[nH]c(=S)n(Cc4ccccc4)c(=O)c23)CO1` (stereo unspecified), the inhibition was 70.9% (active).
